Screening results deposited in PubChem BioAssay by National Center for Advancing Translational Sciences (NCATS).
Most compounds without a hit are left out; they make up all but 19% or so of the library.
HT1080 IDH1KD tx: qHTS for induction of synthetic lethality in tumor cells producing 2HG: qHTS for the HT-1080-IDH1KD cell line; actives 2% (n = 360,000); Potency, µM (top dose mostly 46.1 µM), for inactives: at the top dose activity, negative = toxicity, usual class: cytotoxic; HT-1080 IDH1 knockdown viability, ATP luminescence, 48 h;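 further: potency means the concentration at half of the fitted maximal effect; 0% = DMSO wells and -100% = cell-free medium wells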
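Cytotoxicity counter-line: IDH1KD HT-1080, 48 h, CellTiter-Glo. Curves classed by r2, magnitude and activity.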
TDP1 cell noCPT: qHTS for Inhibitors of human tyrosyl-DNA phosphodiesterase 1 (TDP1): qHTS in cells in absence of CPT. AID 686978, 2013. actives 15% (n = 420,000). DT40 Tdp1-/- hTDP1 cells, no CPT, ATP luminescence, 48 h. Potency, µM (doses to about 46.2 µM), for inactives: at the top dose activity change, negative = growth inhibition, hits mostly inhibitors; further: potency means the concentration at half of the fitted maximal effect; nearly all actives have a fitted effect of over 55% in size
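Growth of hTDP1-complemented DT40 Tdp1-knockout cells is measured by ATP luminescence after at least 48 hr compound exposure at 37 °C, with DMSO substituting for the 20 nM CPT used in the parallel screen.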
DT40 TDP1 CPT: qHTS for Inhibitors of human tyrosyl-DNA phosphodiesterase 1 (TDP1): qHTS in cells in presence of CPT. chicken DT40 Tdp1-/-;hTDP1 cells + 20 nM CPT, ATP luminescence, 48 h. Potency, µM (top dose mostly 46.2 µM), for the others: at the highest dose activity change, negative = growth inhibition, most hits filed as inhibitors. actives 12% (n = 420,000). AID 686979, 2013; further: potency means the concentration at half of the fitted maximal effect; nearly all actives have a fitted effect of over 55% in size
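Cell growth measured by CellTiter-Glo luminescence after a minimum 48 h, 37 C compound exposure with 20 nM CPT in Tdp1-knockout DT40 cells stably expressing hTDP1, seeded 400/well; qHTS titration format.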
HT1080-NT tox: qHTS for induction of synthetic lethality in tumor cells producing 2HG: qHTS for the HT-1080-NT fibrosarcoma cell line; Potency, µM (titrated, usually from 46.1 µM), for the others: at the highest dose activity, negative = less viability, usual class: cytotoxic; actives 1.6% (n = 360,000); HT-1080-NT fibrosarcoma viability, CellTiter-Glo ATP luminescence, 48 h;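 further: NT is the 2HG producing partner of a matched IDH1 knockdown line; potency means the concentration at half of the fitted maximal effect; 0% = DMSO-treated cells and -100% = media-only wells without cells; nearly all actives have a fitted effect of over 55% in size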
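750 cells/well, RPMI + 5% FBS; 2 h settle, compound pin-transfer, 48 h at 37 degrees C. CellTiter-Glo 10 min RT, luminescence. Normalized to DMSO and media-only wells.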
IL1B secr inh: qHTS for Inhibitors of Inflammasome Signaling: IL-1-beta AlphaLISA Primary Screen; actives 4.7% (n = 360,000); activity change, % at 57.5 µM; AID 743279, 2014; THP-1 LPS/ATP IL-1B secretion, AlphaLISA, 16 h; active compounds read low; in the data active means activity change below about -50%; inconclusive means mostly about -30% to -49%
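Secreted IL-1B measured by AlphaLISA bead assay after 16 h compound exposure of THP-1 cells; compounds (final up to 57.5 uM) added 1 h before LPS (250 ng/mL) and ATP (1.25 mM) stimulation; lower signal means less secretion.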
An asterisk follows results filed as active; u = inconclusive; x = no result shown; [ ] = remark or other dose. Unless noted, the call rests on the fitted dose curve; in most records, active means well fitted curve in the direction sought with a large enough effect; inconclusive means small, poorly fitted or top-dose-only effect, or another doubt; inactive means no such curve, though single readings can be large; an effect the other way counts as inactive or inconclusive. Unless noted, on the % scale 0 is the no-effect control and ±100 the full control effect.

SMILES	HT1080 IDH1KD tx	TDP1 cell noCPT	DT40 TDP1 CPT	HT1080-NT tox	IL1B secr inh
Cc1cc(C)c(NC(=O)C2CCN(c3nc4ccccc4n4cccc34)CC2)c(C)c1	x	u	-107%	x	x
COc1ccc(-c2cc(C(F)(F)F)n3nc(C(=O)OC(C)C)cc3n2)cc1	x	16µM*	23µM*	x	x
O=C(NCc1ccccc1Cl)c1ccc2c(c1)NC(=O)C(CS(=O)(=O)Cc1ccc(F)cc1Cl)N2 (centres undefined)	x	-11%	-26%	x	x
Fc1ccc(Nc2ncnc3ccccc23)cc1	11%	-28%	u	4%	-14
CC1=NOC(=O)/C1=C\c1ccc(-c2ccc(Cl)cc2Cl)o1	u	12µM*	13µM*	u	-62*
COc1ccc(NC(=O)C2Cc3c(-c4cccc(F)c4)ccnc3O2)cn1 (centres undefined)	-29%	16µM*	u	-11%	-16
C=CCNc1cc(N2CCCC2)ccc1[N+](=O)[O-]	12%	u	-5%	3%	36
O=C(Nc1ccccc1)C1Cc2c(-c3ccc(Cl)cc3)ccnc2O1 (centres undefined)	-6%	u	u	-17%	-51*
COC(=O)c1ccccc1NC(=O)CN1C(=O)COc2ccc(Cl)cc21	x	u	-21%	x	x
COC(=O)CC1=C(C(=O)OC)C(c2cccs2)C(C#N)=C(N)O1 (centres undefined)	11%	-1%	-19%	9%	-28
COc1ccc(CNS(=O)(=O)c2ccc(-c3cc(C(F)(F)F)on3)s2)cc1OC	x	5.2µM*	9.2µM*	x	x
CCNc1nc(NC(C)(C)C)nc(N2CCCC2)n1	u	u	18µM*	-9%	27
COC(=O)c1cccc(NC(=O)CN2C(=O)C3CCCCC3C2=O)c1 (centres undefined)	2%	-14%	-13%	-3%	-14
CC(C)N(C(=O)CSc1nnnn1C1CCCC1)C(C)C	3%	-26%	-2%	5%	-7
CO[C@H]1[C@H](NC(=O)c2ccco2)c2ccccc2C12CCN(Cc1cnc(N(C)C)s1)CC2	x	-13%	4%[9.04 µM]	x	x
COc1cc(OC)c(C(=O)C=Cc2ccc(OC)c(OC)c2)c(OC)c1	u	u	u	u	-101*
COc1ccc(NC(=O)c2cc3c(CO)cnc(C)c3oc2=Nc2cc(OC)cc(OC)c2)cc1	6%	-16%	-23%	-3%	19
CCc1nc2c(OCC(=O)c3ccc(Cl)cc3Cl)cccn2c1N(C=O)Cc1ccccc1	-12%	u	21µM*	-10%	-8
CCCCCSc1nnc(-c2ccccc2NC(C)=O)c(=O)[nH]1	-1%	3%	3%	14%	4
COc1ccc(-c2cc(CNc3nc(NC(C)C)nc4cc(-c5ccccc5)sc34)on2)cc1	12µM*	3.7µM*	4.1µM*	10µM*	-107*
CCN(CC)S(=O)(=O)c1ccc(OC)c(N)c1	2%	-12%	0%	14%	30
Cc1n[nH]c(C)c1S(=O)(=O)N(CC(=O)NCc1ccccc1Cl)c1ccc(C(C)C)cc1	x	16µM*	u	x	x
Cc1ccc(SCc2nc(-c3ccc(C(=O)NCc4ccccc4Cl)cc3)oc2C)cc1	x	9.2µM*	8.2µM*	x	x
COc1ccc(OCC(=O)N(Cc2sccc2C)C2CCS(=O)(=O)C2)cc1 (centres undefined)	8%	10%	0%	3%	5
Nc1nc2c(c(=O)[nH]1)C(c1ccccc1)C1=C(N2)c2ccccc2C1=O (centres undefined)	0%	-18%	-21%	-6%	14
SMILES	HT1080 IDH1KD tx	TDP1 cell noCPT	DT40 TDP1 CPT	HT1080-NT tox	IL1B secr inh
O=[N+]([O-])c1ccc(N=NNc2ccccc2)cc1	u	-13%	u	-19%	-3
O=C(Nc1ccc(Cl)cc1)N1CCCN(Cc2ccc(F)cc2)C1	u	21µM*	23µM*	u	u
CCn1ccc2c(OCC(=O)Nc3ccccc3C)cccc2c1=O	x	12µM*	15µM*	x	x
Cc1cccc(NC(=O)C2c3ccccc3C(=O)N3CCc4ccccc4C23)n1 (centres undefined)	u	u	u	4%	-13
CCn1cnc2c1c(=O)n(CC(=O)NCC(C)C)c(=O)n2Cc1ccccc1	3%	18%	8%	1%	16
COc1ccc(NC(=O)C2Cc3c(-c4ccc(Cl)cc4)ccnc3O2)cn1 (centres undefined)	u	21µM*	15µM*	u	-7
COc1ccc([N+](=O)[O-])cc1C1NN=C(c2ccccc2O)S1 (centres undefined)	u	3.3µM*	3.7µM*	u	32
N#Cc1ccc(-c2cccs2)nc1SCC(=O)Nc1cccc(C(F)(F)F)c1	x	21µM*	u	x	x
COc1ccc(S(=O)(=O)Nc2ccc(F)cc2F)cc1C(=O)N1CCOCC1	14%	-1%	1%	2%	15
COc1ccc(Cl)cc1C(=O)CSc1nnnn1C1CCCCC1	-19%	18µM*	u	-14%	-5
Cc1ccc(-c2nc3sc(CCNC(=O)c4ccc(Br)o4)c(C)n3n2)cc1	x	29µM*	u	x	x
COc1cc2c(cc1OC)C(COc1ccc(F)cc1)N(C(C)=O)CC2 (centres undefined)	-11%	0%	-15%	-1%	-10
O=S(=O)(NCCC1=CCCCC1)c1ccc(F)cc1	-3%	-3%	-25%	-20%	0
NC(Cc1ccc(Cl)cc1)c1csc(NC(=O)NCCc2ccccc2)n1 (centres undefined)	u	u	23µM*	16µM*	-8
COc1cc(CCC(=O)OCC(=O)Nc2cccc(S(=O)(=O)N(C)C)c2)cc(OC)c1OC	1%	6%	-8%	-2%	0
CCOc1ccccc1OCC(=O)Nc1cc(S(=O)(=O)N2CCCCC2)ccc1OC	1%	u	u	9%	13
CSc1ccccc1NC(=O)Cn1nc([N+](=O)[O-])cc1C	7%	3%	-1%	4%	11
